From the supplement of paper PMC9694430

Assays:
Assay in all cases: thermal shift delta Tm vs DMSO control; higher = stronger stabilization (binding)
Conditions in all cases: 12.5 µM; protein concentration 2 µM
[1] = tested on: LOC_OS02G45750-cb003
Method in brief: (§1)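 The melting temperature shift given here is a triplicate mean, measured against protein that received only DMSO. Melting temperatures came from Boltzmann fits of differential scanning fluorimetry data on E. coli-expressed, purified rice kinase domain constructs. Each 19.5 μl well contained 2 μM kinase, 100 mM potassium phosphate pH 7.5, 150 mM NaCl, 10% glycerol, 5 × SYPRO Orange and compound in DMSO. Plates were scanned from 25°C to 95°C at 0.05°C/s.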

[2] = tested on: LOC_OS02G54510-cb004
Method in brief: as §1

[3] = tested on: LOC_OS03G04050-cb001
Method in brief: as §1

[4] = tested on: LOC_OS03G12390-cb001
Method in brief: as §1

[5] = tested on: LOC_OS03G27990-cb004
Method in brief: as §1

[6] = tested on: LOC_OS03G50450-cb001
Method in brief: as §1

[7] = tested on: LOC_OS03G50810-cb003
Method in brief: as §1

[8] = tested on: LOC_OS04G35114-cb001
Method in brief: as §1

[9] = tested on: T1, LOC_OS04G38480-cb003
T1 sequence (whole entry): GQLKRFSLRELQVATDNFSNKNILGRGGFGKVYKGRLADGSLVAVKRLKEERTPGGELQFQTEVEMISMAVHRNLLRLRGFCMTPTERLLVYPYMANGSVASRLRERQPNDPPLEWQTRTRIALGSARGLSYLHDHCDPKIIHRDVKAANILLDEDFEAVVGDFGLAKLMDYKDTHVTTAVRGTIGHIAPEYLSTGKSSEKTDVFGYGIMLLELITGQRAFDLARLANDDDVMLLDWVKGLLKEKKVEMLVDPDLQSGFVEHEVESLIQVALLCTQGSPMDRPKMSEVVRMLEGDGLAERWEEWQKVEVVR
Method in brief: as §1

[10] = tested on: T2, LOC_OS04G41100-cb001
T2 sequence (whole entry): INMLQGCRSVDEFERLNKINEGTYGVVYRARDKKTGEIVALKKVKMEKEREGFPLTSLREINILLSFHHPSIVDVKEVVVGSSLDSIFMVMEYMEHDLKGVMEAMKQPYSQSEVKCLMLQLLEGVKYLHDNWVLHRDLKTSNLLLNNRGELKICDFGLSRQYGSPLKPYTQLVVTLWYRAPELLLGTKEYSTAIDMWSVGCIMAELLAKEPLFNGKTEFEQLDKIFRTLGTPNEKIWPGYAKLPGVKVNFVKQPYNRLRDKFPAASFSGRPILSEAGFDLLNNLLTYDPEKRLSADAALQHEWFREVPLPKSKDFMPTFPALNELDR
Method in brief: as §1

[11] = tested on: LOC_OS04G57630-cb004
Method in brief: as §1

[12] = tested on: LOC_OS05G07850-cb002
Method in brief: as §1

[13] = tested on: LOC_OS05G16824-cb004
Method in brief: as §1

[14] = tested on: LOC_OS05G28520-cb001
Method in brief: as §1

[15] = tested on: LOC_OS05G30820-cb001
Method in brief: as §1

[16] = tested on: LOC_OS05G43570-cb004
Method in brief: as §1

[17] = tested on: LOC_OS06G16330-cb003
Method in brief: as §1

[18] = tested on: T3, LOC_OS06G22820-cb001
T3 sequence (whole entry): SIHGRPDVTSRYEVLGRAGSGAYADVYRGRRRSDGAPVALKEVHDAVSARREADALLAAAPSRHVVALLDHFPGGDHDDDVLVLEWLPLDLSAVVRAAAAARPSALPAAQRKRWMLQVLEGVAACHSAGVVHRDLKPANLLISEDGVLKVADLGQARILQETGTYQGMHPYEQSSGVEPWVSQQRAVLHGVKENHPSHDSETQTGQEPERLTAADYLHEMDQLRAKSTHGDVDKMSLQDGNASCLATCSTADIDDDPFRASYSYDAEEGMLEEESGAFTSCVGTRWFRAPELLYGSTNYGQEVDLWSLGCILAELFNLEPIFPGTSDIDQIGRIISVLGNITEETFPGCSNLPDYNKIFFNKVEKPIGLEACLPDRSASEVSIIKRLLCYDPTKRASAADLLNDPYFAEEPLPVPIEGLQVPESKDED
Method in brief: as §1

[19] = tested on: LOC_OS07G06570-cb004
Method in brief: as §1

[20] = tested on: LOC_OS07G07230-cb001
Method in brief: as §1

LOC_OS06G16330-cb003, sequence (as listed by the source): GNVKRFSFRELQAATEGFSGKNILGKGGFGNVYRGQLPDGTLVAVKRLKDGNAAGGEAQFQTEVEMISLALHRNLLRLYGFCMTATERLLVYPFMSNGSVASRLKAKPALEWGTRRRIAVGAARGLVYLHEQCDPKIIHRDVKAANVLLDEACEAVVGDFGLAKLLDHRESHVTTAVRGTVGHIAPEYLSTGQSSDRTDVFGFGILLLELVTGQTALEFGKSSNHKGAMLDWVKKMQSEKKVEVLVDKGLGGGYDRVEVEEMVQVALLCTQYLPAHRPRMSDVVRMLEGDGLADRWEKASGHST

Row | Structure (SMILES) | thermal shift delta Tm [1] | thermal shift delta Tm [2] | thermal shift delta Tm [3] | thermal shift delta Tm [4] | thermal shift delta Tm [5] | thermal shift delta Tm [6] | thermal shift delta Tm [7] | thermal shift delta Tm [8] | thermal shift delta Tm [9] | thermal shift delta Tm [10] | thermal shift delta Tm [11] | thermal shift delta Tm [12] | thermal shift delta Tm [13] | thermal shift delta Tm [14] | thermal shift delta Tm [15] | thermal shift delta Tm [16] | thermal shift delta Tm [17] | thermal shift delta Tm [18] | thermal shift delta Tm [19] | thermal shift delta Tm [20]
1 | C[C@@H]1COCCN1c1cc(=O)n2c(n1)N(Cc1cncc(Cl)c1)[C@H](C(F)(F)F)CC2 | 0.59 °C | 0.31 °C | 0.37 °C | 0.19 °C | 0.22 °C | 0.04 °C | 0.46 °C | 0.41 °C | 1.55 °C | 0.39 °C | 0.52 °C | -0.08 °C | -0.52 °C | 1.37 °C | 0.35 °C | 0.36 °C | -0.04 °C | 0.75 °C | 1.02 °C | -0.12 °C
2 | COc1cc2ncnc(Nc3cccc(Cl)c3)c2cc1OC [AG-1478 (Tyrphostin AG-1478)] | 4.64 °C | 0.2 °C | 0.25 °C | 2.86 °C | 0.56 °C | 0.38 °C | 2.25 °C | 6.57 °C | 2.27 °C | 0.04 °C | 0.54 °C | 10.9 °C | 0.02 °C | 0.3 °C | 0.62 °C | 0.52 °C | 5.45 °C | 0.8 °C | 0.35 °C | 0.01 °C
3 | N#Cc1ccc(-c2c(-c3ncn[nH]3)sc(N3CCOCC3)c2C#N)c(F)c1 | 1.03 °C | 0.27 °C | 0.35 °C | 0.25 °C | 0.22 °C | 0 °C | 0.37 °C | 0.45 °C | 1.64 °C | 0.49 °C | 0.27 °C | -0.29 °C | -1.35 °C | 0.33 °C | 0.65 °C | 0.57 °C | -0.08 °C | 0.61 °C | 1.08 °C | 0.24 °C
4 | O=S(=O)(NCCNC/C=C/c1ccc(Br)cc1)c1cccc2cnccc12 | 0.56 °C | 0.32 °C | 0.25 °C | 0.22 °C | 0.02 °C | 0.46 °C | 0.01 °C | 0.54 °C | 0.79 °C | 0.63 °C | -0.1 °C | 2.68 °C | -0.59 °C | -0.13 °C | 0.53 °C | 0.62 °C | 0.87 °C | 0.31 °C | 1.14 °C | 0.17 °C
5 | COc1ccc(-c2nc(N3CCOCC3)c3sc(CN(C)c4ncc(C(=O)NO)cn4)cc3n2)cn1 | 0.52 °C | 0.27 °C | 0.23 °C | -0.11 °C | 0.18 °C | -0.05 °C | 0.23 °C | 0.64 °C | 0.82 °C | 0.24 °C | 0 °C | 0.02 °C | -1.81 °C | 0.86 °C | 0.56 °C | 0.42 °C | -0.08 °C | 0.84 °C | 0.56 °C | 0.26 °C
6 | CN(C)C/C=C/C(=O)Nc1ccc(C(=O)Nc2cccc(Nc3ncc(Cl)c(-c4c[nH]c5ccccc45)n3)c2)cc1 | 6.63 °C | 2.87 °C | 0.82 °C | 10.8 °C | 4.72 °C | 5.94 °C | 5.98 °C | 1.96 °C | 4.69 °C | 1.76 °C | 2.1 °C | 11.2 °C | 11.9 °C | 4.57 °C | 5.85 °C | 1.59 °C | 11.2 °C | 0.86 °C | 1.53 °C | 0.68 °C
